# Measurements as given in PubChem BioAssay (Tox21).
# Results filed as inconclusive are left out. Where a call stands in place of a potency, no number is given. Active and inactive are the calls of the source. The call rests on the fitted dose curve; in most records, active means well fitted inhibition curve with a large enough effect in the repeat runs; inconclusive means weak or mixed curves, or effect the other way; inactive means no such curve, though single readings can be large or run the other way.
# Experiment: qHTS assay to identify small molecule antagonists of the retinoic acid receptor (RAR) signaling pathway (AID 1159552; further: nearly all actives have a fitted effect of over 50% in size)
# Settings: C3RL4 RARE luciferase reporter, retinol-stimulated, 6 h; series mostly up to 92.4 µM
# From the text: National Center for Advancing Translational Sciences [NCATS]
# NIH Chemical Genomics Center [NCGC]
# U.S. Environmental Protection Agency [EPA]
# National Institutes of Environmental Health Sciences [NIEHS]
# National Toxicology Program [NTP]
# U.S. Food and Drug Administration [FDA]
# All-trans Retinoic acid (atRA) is the potent natural metabolite of retinol and plays an important role in normal embryonic development and maintenance of cellular phenotype in adult animals. atRA is the activating ligand for the retinoic acid receptors (RARs) which form heterodimers with retinoid X receptors (RXRs) on the retinoic acid response element (RARE). Through activation of the RAR/RXRs nuclear receptors, atRA regulates the transcription of a large number of protein-coding genes and regulatory RNAs. Intracellular levels of atRA are controlled by the retinol signaling pathway (RSP) that regulates the biosynthesis and catabolism of atRA to maintain physiological levels. Chemicals that interfere with the RSP can cause abnormal intracellular levels of atRA and therefore are potential developmental toxicants. To assess compounds for the potential adverse effect on embryonic development through interfering with retinol signaling, a cell-based RARE luciferase reporter gene assay was used. C3RL4 cell line (OARSA/CFSAN/FDA, Laurel, MD) was used to screen Tox21 10K compound library for identifying inhibitors of the RSP.
# Tox21 Assay Protocol Summary:
# C3RL4 cells were seeded at 1,000/well in 4 uL of assay medium into white solid 1,536-well tissue culture plates (Greiner Bio-One North America Inc. Monroe, NC) using a Multidrop Combi (Thermo Scientific, Waltham, MA) dispenser. After incubation at 37 C and 5% CO2 for an overnight, 23 nL of compounds dissolved in DMSO, positive control or DMSO only were transferred by a Pintool station (Kalypsys, San Diego, CA). One ul of 1 uM (final concentration) of Retinol was added right after the compound addition by using a Flying Reagent Dispenser (FRD) (Aurora Discovery, San Diego, CA). After 6 hr incubation at 37 C and 5% CO2, 5 uL of Amplite Luciferase reagent (AAT Bioquest Inc. Sunnyvale, CA) was added to each assay plate using an FRD. Luminescence was quantified on a ViewLux plate reader (PerkinElmer, Waltham, MA) after 30 min incubation at room temperature.
# Potency means the concentration at half of the fitted maximal effect.
Structure (SMILES),Potency,"activity, negative = inhibition"
Clc1cccc(N2CCNCC2)c1,inactive,–
CNNC,inactive,–
O=[N+]([O-])c1ccc(CBr)cc1,inactive,–
ClC(Cl)Br,inactive,–
C[C@]12CC[C@H]3[C@@H](CC=C4C[C@@H](O)CC[C@@]43C)[C@@H]1CC[C@@H]2O,inactive,–
C=C(C)[C@@H]1CC=C(C=O)CC1,inactive,–
CNC(=O)Oc1c(C(C)(C)C)cc(C)cc1C(C)(C)C,inactive,–
C[C@H]1CCC[C@H](O)CCCCCc2cc(O)cc(O)c2C(=O)O1,inactive,–
O=C(Cc1ccccc1)OCc1ccccc1,inactive,–
O=[N+]([O-])c1ccc2c3c(cccc13)CC2,inactive,–
CCOP(=S)(OCC)SCSc1ccc(Cl)cc1,inactive,–
CC1CCCCC1NC(=O)Nc1ccccc1 (stereo not given),inactive,–
CCN(CC)c1nc(C)cc(OP(=S)(OC)OC)n1,inactive,–
CNC(=O)Oc1ccc(N(C)C)c(C)c1,inactive,–
CC(=O)Nc1cc([As](=O)(O)O)ccc1O,inactive,–
Cc1cnc[nH]1,inactive,–
COC(=O)c1ccccc1S(=O)(=O)NC(=O)N(C)c1nc(C)nc(OC)n1,inactive,–
CCS(=O)(=O)CCSP(=O)(OC)OC,inactive,–
O=C1OC(=O)C2C1C1(Cl)C(Cl)=C(Cl)C2(Cl)C1(Cl)Cl (stereo not given),inactive,–
Cc1cc(C)c(C(=O)P(=O)(C(=O)c2c(C)cc(C)cc2C)c2ccccc2)c(C)c1,inactive,–

Structure (SMILES),Potency,"activity, negative = inhibition"
[As]#[In],inactive,–
CC1(C)COP(Oc2ccccc2)OC1,inactive,–
CC(C(O)c1ccccc1)N(C)C/C=C/c1ccccc1 (stereo not given),inactive,–
N#CC(Cl)(Cl)Cl,inactive,–
c1cc[c]([Hg][c]2ccccc2)cc1,inactive,–
COC(C)(C)C,inactive,–
ClC(Cl)C(Cl)Cl,inactive,–
O=C1c2ccccc2C(=O)c2ccccc21,–,14.2% [at 19 µM] (inactive)
CC1COC2(c3ccccc3Cl)c3cc(Cl)ccc3NC(=O)CN12 (stereo not given),29.8 µM (active),–
C#C[C@]1(O)C=C[C@H]2[C@@H]3CCC4=CC(=O)CC[C@@H]4[C@H]3CC[C@@]21CC,11.9 µM (active),–
NC(=S)C(N)=S,inactive,–
CS(=O)(=O)c1cc(C(F)(F)F)ccc1C(=O)c1cnoc1C1CC1,inactive,–
C[C@]12CC[C@H]3[C@@H](CCC4=CC(=O)CC[C@@]43C)[C@@H]1CC[C@@H]2C(=O)O,inactive,–
CCOc1nc(C(Cl)(Cl)Cl)ns1,inactive,–
COP(=S)(OC)Oc1c(Cl)cc(C)cc1Cl,inactive,–
C=CC1CC=CCC1 (stereo not given),inactive,–
CCN(CC)C(=O)[C@@H]1C=C2c3cccc4[nH]cc(c34)C[C@H]2N(C)C1,inactive,–
CCOP(=S)(Oc1cnc(C(C)(C)C)nc1)OC(C)C (stereo not given),inactive,–
Nc1c(Br)cc([N+](=O)[O-])cc1[N+](=O)[O-],inactive,–
ClCC(Cl)(Cl)Cl,inactive,–
